From PubChem BioAssay (EPA / NIEHS) come the findings set out here.

The source made the active and inactive calls. Rule for the calls: active = hit-call score of the fitted dose curve at least 0.9, where 1 is the maximum; inactive = score below 0.9.

Test [1] is described as follows: ATG_CRE_CIS: Attagene CIS-FACTORIAL HepG2 Assay for human cAMP Responsive Element (CRE) binding protein 3 (AID 2282926). Particulars: HepG2 CRE cis-reporter, Attagene multiplexed mRNA; actives raise or lower the signal. A digest of the protocol: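 Liver-derived HepG2, transfected with a CRE-containing reporter panel, exposed 24 h; transcript levels sized and quantified by capillary electrophoresis of labelled amplicons; signal changes either way referenced to vehicle.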

Test [2] addresses CCAAT/enhancer-binding protein beta (Homo sapiens) (UniProt P17676). The test can be described thus: ATG_C_EBP_CIS: Attagene CIS-FACTORIAL HepG2 Assay for human CCAAT/Enhancer Binding Protein (C/EBP) beta (AID 2282927). Particulars: HepG2 Attagene cis-factorial transcription factor reporter; actives raise or lower the signal. A digest of the protocol:
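Transiently transfected HepG2 (MRTU library, endogenous TF-driven promoters); 24 h dosing; total RNA → oligo(dT) RT → PCR → 6-FAM primer extension → HpaI digest → CE; fit bidirectionally vs DMSO.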

Test [3] is described as follows: ATG_CMV_CIS: Attagene CIS-FACTORIAL HepG2 Assay for human CMV (Internal Marker) (AID 2282928).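 Note: endpoint acts as a background internal control marker rather than a target.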 The note with it: HepG2 CMV promoter reporter, transcription factor profiling; actives raise or lower the signal. A digest of the protocol:
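Bidirectional fits against DMSO are applied to reporter mRNA, read by RT-PCR with capillary electrophoresis, from HepG2 cells exposed 24 h. The endpoint serves as an internal CMV background marker within the cis-factorial reporter panel.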

Test [4] addresses Aryl hydrocarbon receptor (Homo sapiens) (UniProt P35869). In words: ATG_Ahr_CIS: Attagene CIS-FACTORIAL HepG2 Assay for human Aryl Hydrocarbon Receptor (Ahr) (AID 2282930). Particulars: HepG2 AhR cis-factorial reporter transcription; actives raise or lower the signal. A digest of the protocol:
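Read-out: reporter mRNA quantified by RT-PCR with fluorescent primer extension and capillary electrophoresis. Human HepG2 liver cells carried transfected cis-promoter reporter units and were exposed to chemical for 24 h; gain or loss fitted relative to DMSO.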

Test [5] is described as follows: ATG_AP_1_CIS: Attagene CIS-FACTORIAL HepG2 Assay for human Activator Protein 1 (AP-1) (AID 2282931). Particulars: HepG2 Attagene cis-factorial AP-1 reporter mRNA; actives raise or lower the signal. A digest of the protocol:
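Cis-regulated reporter units transiently expressed in HepG2 report endogenous transcription-factor activity. Signal: reporter mRNA at 24 h, via RT-PCR and fluorescent capillary electrophoresis. Endpoint derived by bidirectional fitting, DMSO as negative control.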

Test [6] is described as follows: ATG_AP_2_CIS: Attagene CIS-FACTORIAL HepG2 Assay for human Activator Protein 2 (AP-2) (AID 2282932). Particulars: HepG2 AP-2 cis-reporter, Attagene transcription factor profiling; actives raise or lower the signal. A digest of the protocol:
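Read-out: fluorescent reporter mRNA via RT-PCR and capillary electrophoresis, 24 h post-dose in transiently transfected HepG2. Endogenous factors drive cis-promoter reporters; gain or loss of signal fitted bidirectionally against DMSO.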

The nature of test [7]: ATG_BRE_CIS: Attagene CIS-FACTORIAL HepG2 Assay for human Bone Morphogenetic Protein (BMP) Response Element (BRE) (AID 2282933). Particulars: HepG2 BMP response element reporter, Attagene transcription factor profiling; actives raise or lower the signal. A digest of the protocol:
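HepG2 cells transiently transfected with multiplexed cis-element reporter units were dosed with chemical for 24 h. Reporter mRNA was measured by RT-PCR with fluorescent labelling, HpaI digestion and capillary electrophoresis; bidirectional fitting relative to DMSO.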

The target of test [8] is Retinoic acid receptor alpha (Homo sapiens) (UniProt P10276). The test can be described thus: ATG_DR5_RAR_CIS: Attagene CIS-FACTORIAL HepG2 Assay for human Retinoic Acid Receptor Alpha (RARE), DR5 submotif (AID 2282934).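 For AC50: reporter responds to endogenous RAR alpha beta and gamma in HepG2 not RARA alone.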 Particulars: HepG2 Attagene cis-factorial RARE DR5 reporter, mRNA; actives raise or lower the signal. A digest of the protocol:
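Read-out: DR5-driven reporter transcript measured by RT-PCR, 6-FAM primer extension, HpaI digest and capillary electrophoresis. Human HepG2 liver cells carry transiently transfected cis-element reporter constructs; dosing lasts 24 h. Gain or loss of signal fitted against DMSO baseline.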

For test [9], the target named is Transcription factor E2F1 (Homo sapiens) (UniProt Q01094). The test can be described thus: ATG_E2F_CIS: Attagene CIS-FACTORIAL HepG2 Assay for human E2F Transcription Factor 1 (AID 2282935). The note with it: HepG2 Attagene cis-reporter, E2F reporter RNA transcripts; actives raise or lower the signal. A digest of the protocol: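 Transient MRTU transfection of HepG2; 24 h compound exposure; RNA → oligo(dT) RT → PCR → FAM label → HpaI cut → CE fluorescence. Gain/loss of signal fit against DMSO.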
Sequence of Transcription factor E2F1 (Homo sapiens) (Q01094 whole entry, looked up): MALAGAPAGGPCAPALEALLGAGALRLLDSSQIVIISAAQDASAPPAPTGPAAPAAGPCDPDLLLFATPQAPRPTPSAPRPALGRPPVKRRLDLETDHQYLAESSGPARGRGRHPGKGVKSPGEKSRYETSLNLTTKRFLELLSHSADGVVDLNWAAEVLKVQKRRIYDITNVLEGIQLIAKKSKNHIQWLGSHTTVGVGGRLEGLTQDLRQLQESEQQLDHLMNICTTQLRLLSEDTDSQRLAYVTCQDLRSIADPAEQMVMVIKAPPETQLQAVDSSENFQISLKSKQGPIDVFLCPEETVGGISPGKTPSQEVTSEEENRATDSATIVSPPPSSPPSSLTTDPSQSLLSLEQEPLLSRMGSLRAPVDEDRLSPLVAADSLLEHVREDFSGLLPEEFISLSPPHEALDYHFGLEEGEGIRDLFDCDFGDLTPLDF

Test [10] in a line: ATG_E_Box_CIS: Attagene CIS-FACTORIAL HepG2 Assay for human Enhancer Box (E-box) (AID 2282936). The note with it: HepG2 E-box cis-reporter transcription, actives raise or lower the signal. A digest of the protocol: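 Transiently transfected HepG2, endogenous TF-driven reporters, 24 h dosing. Readout: RT-PCR plus capillary electrophoresis of fluorescent reporter fragments. Gain or loss of signal fitted bidirectionally against DMSO baseline.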

Test [11] in a line: ATG_M_61_CIS: Attagene CIS-FACTORIAL HepG2 Assay for M61 Transcription Factor (Internal Marker) (AID 2282937). The note with it: HepG2 Attagene CIS-FACTORIAL M61 internal marker reporter; actives raise or lower the signal. A digest of the protocol:
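Background-control endpoint: HepG2 cells with cis-regulated reporter constructs, 24 h exposure, reporter mRNA detected via fluorescent primer extension and capillary electrophoresis; values from bidirectional fitting with DMSO baseline.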

Test [12] can be described thus: ATG_EGR_CIS: Attagene CIS-FACTORIAL HepG2 Assay for human Early Growth Response 1 (EGR1) (AID 2282938). Particulars: HepG2 Attagene CIS-FACTORIAL EGR reporter mRNA; actives raise or lower the signal. A digest of the protocol:
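Endpoint derived by bidirectional fitting versus DMSO vehicle. Method: cis-promoter reporter units transfected into HepG2, 24 h dosing, RNA isolation, RT-PCR with 6-FAM primer extension and HpaI digestion, then capillary electrophoresis fluorescence detection.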

A short description of test [13]: ATG_M_19_CIS: Attagene CIS-FACTORIAL HepG2 Assay for M19 Transcription Factor (Internal Marker) (AID 2282939). The note with it: HepG2 Attagene CIS-FACTORIAL M19 internal marker reporter; actives raise or lower the signal. A digest of the protocol: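 HepG2 cells transiently transfected with cis-regulated multiple reporter transcription units were dosed for 24 h; reporter mRNA was quantified by RT-PCR, 6-FAM primer-extension labelling, HpaI digestion and capillary electrophoresis, with bidirectional fitting against DMSO baseline.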

Test [14] can be described thus: ATG_Ets_CIS: Attagene CIS-FACTORIAL HepG2 Assay for human Erythroblast Transformation Specific (ETS) (AID 2282941). Particulars: HepG2 ETS cis-reporter transcription, actives raise or lower the signal. A digest of the protocol: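 Endogenous transcription factor activity read as reporter mRNA via RT-PCR and capillary electrophoresis, with gain or loss fitted bidirectionally against DMSO. Human HepG2 liver cells, transiently transfected CIS reporter constructs, 24 h exposure.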

For test [15], the target named is Hepatocyte nuclear factor 3-beta (Homo sapiens) (UniProt Q9Y261). The test can be described thus: ATG_FoxA2_CIS: Attagene CIS-FACTORIAL HepG2 Assay for human Forkhead box A2 (FOXA2) (AID 2282942). The note with it: HepG2 cis-reporter transcription factor activity, 24 h; actives raise or lower the signal. A digest of the protocol: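 Measured: reporter mRNA induction or loss in HepG2 transiently carrying multiple cis-regulated reporter units, 24 h after dosing. Quantified by RT-PCR plus capillary electrophoresis, normalised to DMSO.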
Sequence of Hepatocyte nuclear factor 3-beta (Homo sapiens) (Q9Y261 whole entry, looked up): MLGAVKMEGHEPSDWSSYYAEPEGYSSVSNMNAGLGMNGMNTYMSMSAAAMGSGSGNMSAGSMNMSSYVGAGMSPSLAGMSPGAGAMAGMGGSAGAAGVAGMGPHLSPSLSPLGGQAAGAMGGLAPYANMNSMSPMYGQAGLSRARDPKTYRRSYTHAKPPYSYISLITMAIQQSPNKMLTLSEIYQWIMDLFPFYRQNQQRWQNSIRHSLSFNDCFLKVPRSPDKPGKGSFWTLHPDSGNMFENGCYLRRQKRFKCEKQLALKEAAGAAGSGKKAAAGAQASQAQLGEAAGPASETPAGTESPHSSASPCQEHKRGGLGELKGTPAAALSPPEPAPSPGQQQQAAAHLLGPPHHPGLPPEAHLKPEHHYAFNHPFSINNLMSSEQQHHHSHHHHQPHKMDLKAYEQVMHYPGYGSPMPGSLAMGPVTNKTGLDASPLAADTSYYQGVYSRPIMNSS

A short description of test [16]: ATG_FoxO_CIS: Attagene CIS-FACTORIAL HepG2 Assay for human Forkhead box O (FoxO) (AID 2282943). The note with it: HepG2 Attagene cis-reporter, FoxO element, mRNA; actives raise or lower the signal. A digest of the protocol:
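Read-out: fluorescence of 6-FAM-labelled reporter cDNA fragments resolved by capillary electrophoresis. Transiently transfected HepG2 cells were dosed for 24 h; activity fitted in both directions relative to DMSO controls.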

Test [17] in a line: ATG_GATA_CIS: Attagene CIS-FACTORIAL HepG2 Assay for human GATA Binding Protein (AID 2282944). Particulars: HepG2 GATA cis-element reporter, Attagene multiplex mRNA; actives raise or lower the signal. A digest of the protocol:
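HepG2 cells transiently transfected with multiplexed cis-element reporter units reflecting endogenous transcription factor activity; reporter mRNA measured after 24 h dosing by RT-PCR, 6-FAM labeling, HpaI digestion and capillary electrophoresis. Bidirectional fitting versus DMSO baseline.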

Test [18] is described as follows: ATG_GLI_CIS: Attagene CIS-FACTORIAL HepG2 Assay for human Zinc Finger Protein GLI1 (AID 2282945). The note with it: HepG2, Attagene cis-factorial reporter mRNA, GLI element; actives raise or lower the signal. A digest of the protocol: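 Transiently transfected HepG2 cells report endogenous transcription factor activity via cis-element-driven reporter units. After 24 h compound exposure, reporter mRNA was measured by RT-PCR with capillary electrophoresis; bidirectional fitting against DMSO baseline.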

Test [19] can be described thus: ATG_ERE_CIS: Attagene CIS-FACTORIAL HepG2 Assay for Estrogen Response Element (ERE) (AID 2282940). The note with it: HepG2 ERE cis-reporter, Attagene RNA transcript; actives raise or lower the signal. A digest of the protocol:
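HepG2 cells transiently transfected with cis-promoter-driven multiplexed reporter transcription units report endogenous TF activity. After 24 h compound exposure, reporter mRNA is quantified by RT-PCR with capillary electrophoresis fluorescence; bidirectional fitting versus DMSO baseline.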

Test [20] can be described thus: ATG_DR4_LXR_CIS: Attagene CIS-FACTORIAL HepG2 Assay for human Liver X Receptor (LXR), DR4 submotif (AID 2282929). The note with it: HepG2 Attagene DR4 cis-reporter, mRNA transcription; actives raise or lower the signal. A digest of the protocol:
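DR4 cis-reporter in HepG2, 24 h exposure. Detection: RT-PCR, 6-FAM labelling, CE fragment analysis. Endpoint fitted bidirectionally, DMSO = baseline.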

Sequence of CCAAT/enhancer-binding protein beta (Homo sapiens) (P17676 whole entry, looked up): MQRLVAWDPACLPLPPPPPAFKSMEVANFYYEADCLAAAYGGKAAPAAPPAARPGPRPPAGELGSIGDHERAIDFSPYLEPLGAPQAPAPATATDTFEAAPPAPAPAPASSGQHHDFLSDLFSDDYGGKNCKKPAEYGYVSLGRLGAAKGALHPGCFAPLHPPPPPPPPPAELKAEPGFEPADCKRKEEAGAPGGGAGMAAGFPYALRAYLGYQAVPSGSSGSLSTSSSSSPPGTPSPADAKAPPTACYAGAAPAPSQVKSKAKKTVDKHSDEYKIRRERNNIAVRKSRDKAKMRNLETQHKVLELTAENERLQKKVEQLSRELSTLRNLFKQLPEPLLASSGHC
Sequence of Retinoic acid receptor alpha (Homo sapiens) (P10276 whole entry, looked up): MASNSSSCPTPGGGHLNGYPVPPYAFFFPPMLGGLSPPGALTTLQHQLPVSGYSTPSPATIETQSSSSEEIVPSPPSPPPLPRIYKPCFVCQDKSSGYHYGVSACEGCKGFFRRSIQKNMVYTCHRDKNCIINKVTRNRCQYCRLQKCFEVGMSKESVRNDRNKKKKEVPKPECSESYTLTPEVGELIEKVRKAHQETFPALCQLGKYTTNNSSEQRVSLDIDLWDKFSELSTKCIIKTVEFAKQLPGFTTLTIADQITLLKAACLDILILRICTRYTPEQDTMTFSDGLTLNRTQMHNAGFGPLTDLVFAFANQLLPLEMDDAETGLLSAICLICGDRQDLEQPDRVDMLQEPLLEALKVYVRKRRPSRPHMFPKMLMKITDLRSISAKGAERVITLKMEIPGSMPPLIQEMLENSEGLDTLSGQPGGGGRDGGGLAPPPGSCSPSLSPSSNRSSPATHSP
Sequence of Aryl hydrocarbon receptor (Homo sapiens) (P35869 whole entry, looked up): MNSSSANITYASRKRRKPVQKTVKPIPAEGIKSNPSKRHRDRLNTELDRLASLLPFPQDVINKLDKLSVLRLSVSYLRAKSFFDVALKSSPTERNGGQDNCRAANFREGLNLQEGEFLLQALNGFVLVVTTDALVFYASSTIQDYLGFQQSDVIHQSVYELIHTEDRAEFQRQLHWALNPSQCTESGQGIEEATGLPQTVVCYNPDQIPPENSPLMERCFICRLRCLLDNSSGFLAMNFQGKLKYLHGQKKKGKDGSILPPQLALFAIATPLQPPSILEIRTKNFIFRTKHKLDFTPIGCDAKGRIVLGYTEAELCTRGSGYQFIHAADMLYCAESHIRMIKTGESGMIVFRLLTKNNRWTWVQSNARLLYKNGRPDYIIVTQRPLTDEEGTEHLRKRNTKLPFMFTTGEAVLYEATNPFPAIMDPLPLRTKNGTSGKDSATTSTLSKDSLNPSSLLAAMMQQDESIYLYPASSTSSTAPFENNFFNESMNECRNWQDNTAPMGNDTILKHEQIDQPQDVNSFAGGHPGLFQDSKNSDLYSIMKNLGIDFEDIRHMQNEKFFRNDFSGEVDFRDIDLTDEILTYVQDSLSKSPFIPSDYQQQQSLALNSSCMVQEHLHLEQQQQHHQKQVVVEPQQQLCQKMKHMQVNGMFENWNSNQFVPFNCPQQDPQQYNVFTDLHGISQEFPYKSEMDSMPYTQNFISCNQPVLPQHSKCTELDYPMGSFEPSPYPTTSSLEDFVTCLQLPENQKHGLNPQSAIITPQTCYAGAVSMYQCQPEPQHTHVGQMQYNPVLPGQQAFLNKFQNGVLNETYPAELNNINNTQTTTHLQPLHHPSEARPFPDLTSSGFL

Regarding `CCOC(=O)CN`, the result in test [1], in [2], in test [3], in test [4], in test [5] and in test [6] was inactive. Also, the call in test [7], in [8], in test [9], in test [10], in test [11] and in test [12] was inactive. The call in test [13], in [14], in test [15], in test [16], in test [17] and in [18] was inactive.
`O=CN1CCOCC1`: the call in test [1], in test [2], in test [3], in test [4], in [5] and in test [6] was inactive. Moreover, the call in test [7], in [8], in [9], in [10], in test [11] and in test [13] was inactive. Besides, the compound was called inactive in test [19], in [14], in test [15], in test [16], in test [17] and in test [18].
For `CCOC(=O)C1OC1c1ccccc1` (configuration not stated), the outcome in test [1], in [2], in test [6], in test [7], in test [9] and in test [11] was inactive. Also, the outcome in test [12], in test [13], in test [14], in test [15], in test [17] and in [18] was inactive. Further, the AC50 in [3] was 38.6 µM (active); in test [20], 37.6 µM (active); in test [4], 11.5 µM (active); in [8], 49.9 µM (active); in test [10], 57 µM (active).
For `CCCN(CCC)S(=O)(=O)c1ccc(C(=O)O)cc1`, the call in [1], in [2], in test [20], in test [4], in test [5] and in test [6] was inactive. Moreover, the compound was called inactive in test [8], in test [9], in test [10], in test [11], in test [12] and in test [13]. For the same compound, the compound was classed as inactive in test [14], in [15], in test [16], in test [17] and in test [18].
Turning to `O=C(Nc1ccc2c(c1)Cc1ccccc1-2)C(F)(F)F`, the outcome in test [1], in test [2], in test [20], in [5], in [6] and in test [8] was inactive. Further, the call in [9], in [10], in test [11], in [12], in test [14] and in test [15] was inactive. The call in [16], in test [17] and in test [18] was inactive. Besides, the AC50 in [4] was 10.2 µM (active).
Regarding `Nc1c(Cl)cc(Cl)cc1[N+](=O)[O-]`, the outcome in test [1], in test [2], in test [4], in test [5], in test [6] and in test [7] was inactive. Moreover, the compound was called inactive in test [8], in [11], in test [13], in [19], in [14] and in [15]. In addition, the result in test [16], in test [17] and in test [18] was inactive. Further, the AC50 in test [3] is 69.1 µM (active); in test [10], 92 µM (active).
In the case of `CC(CN=Cc1ccccc1O)N=Cc1ccccc1O` (configuration not stated), the result in test [1], in test [2], in test [6], in test [7], in [8] and in [9] was inactive. Further, the result in test [10], in test [11], in test [12], in [13], in [14] and in [15] was inactive. The result in [16], in test [17] and in test [18] was inactive. The figures for the concentration at half-maximal activity (AC50) in test [3] and in [4] were 100 µM (active) and 68.7 µM (active), respectively.
As for `CC(C)CCOC(=O)c1ccccc1`, the outcome in test [1], in [2], in test [20], in test [4], in test [5] and in test [6] was inactive. Also, the call in [7], in [8], in test [9], in [10], in [11] and in test [13] was inactive. The compound was called inactive in test [14], in test [15], in test [16], in test [17] and in [18].

A word on the AC50: it is the concentration giving half of the maximal activity seen.
